# Experiments:
# Test in all cases: DAPPL (digital affinity profiling via proximity ligation, sequencing); 10 mM Tris-HCl pH 7.5, 50 mM NaCl, 1 mM DTT, 4% glycerol, room temperature, 30 min; GST-TFs on glutathione beads, 16-mer random dsDNA library, 0.1% formaldehyde crosslink after washing; high values mean tight binding
# FLI1 = biological target: T1, FLI1 (Homo sapiens, UniProt Q01543 1-452); conditions: protein: recombinant; tags: N-terminal GST; dsDNA, one strand shown
# T1 sequence: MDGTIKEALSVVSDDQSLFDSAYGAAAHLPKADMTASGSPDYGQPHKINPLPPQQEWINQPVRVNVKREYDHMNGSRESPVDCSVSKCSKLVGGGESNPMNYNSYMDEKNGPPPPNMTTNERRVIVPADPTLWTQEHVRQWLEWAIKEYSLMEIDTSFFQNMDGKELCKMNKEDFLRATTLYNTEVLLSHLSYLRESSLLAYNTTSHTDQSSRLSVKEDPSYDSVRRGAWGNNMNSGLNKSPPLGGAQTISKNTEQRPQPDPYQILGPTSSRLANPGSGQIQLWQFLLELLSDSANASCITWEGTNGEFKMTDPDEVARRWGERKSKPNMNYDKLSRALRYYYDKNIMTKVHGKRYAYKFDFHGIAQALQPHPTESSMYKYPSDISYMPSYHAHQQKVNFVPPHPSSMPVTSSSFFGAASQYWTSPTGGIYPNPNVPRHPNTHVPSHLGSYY
# Outline: (§1)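 GST fusions of human transcription factors were expressed in yeast and captured with glutathione beads. Once given DNA barcodes and pooled alongside a tag-only sample, they were incubated for 30 min at room temperature with 200 nmole of a random double-stranded 16-mer DNA library in Tris/NaCl/DTT/glycerol buffer, then washed, crosslinked (0.1% formaldehyde), proximity-ligated, PCR-amplified and sequenced on an Illumina NextSeq500. The binding signal of each hexamer is its read frequency for a factor divided by its frequency for the tag-only sample.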
# ELK1 = biological target: T2, ELK1 (Homo sapiens, UniProt P19419 1-428); conditions: protein: recombinant; tags: N-terminal GST; dsDNA, one strand shown
# T2 sequence: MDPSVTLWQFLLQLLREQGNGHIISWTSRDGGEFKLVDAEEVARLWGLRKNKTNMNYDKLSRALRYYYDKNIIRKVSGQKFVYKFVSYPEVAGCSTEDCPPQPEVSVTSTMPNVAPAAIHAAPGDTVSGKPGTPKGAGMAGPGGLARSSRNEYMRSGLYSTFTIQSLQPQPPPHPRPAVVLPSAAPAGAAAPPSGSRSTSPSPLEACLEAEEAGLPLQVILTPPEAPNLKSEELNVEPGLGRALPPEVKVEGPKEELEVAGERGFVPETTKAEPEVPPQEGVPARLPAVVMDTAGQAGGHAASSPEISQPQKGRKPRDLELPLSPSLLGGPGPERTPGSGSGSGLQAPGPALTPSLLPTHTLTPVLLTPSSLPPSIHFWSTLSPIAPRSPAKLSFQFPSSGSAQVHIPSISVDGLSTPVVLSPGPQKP
# Outline: as §1
# GABPA = biological target: T3, GABPA (Homo sapiens, UniProt Q06546 1-454); conditions: protein: recombinant; tags: N-terminal GST; dsDNA, one strand shown
# T3 sequence: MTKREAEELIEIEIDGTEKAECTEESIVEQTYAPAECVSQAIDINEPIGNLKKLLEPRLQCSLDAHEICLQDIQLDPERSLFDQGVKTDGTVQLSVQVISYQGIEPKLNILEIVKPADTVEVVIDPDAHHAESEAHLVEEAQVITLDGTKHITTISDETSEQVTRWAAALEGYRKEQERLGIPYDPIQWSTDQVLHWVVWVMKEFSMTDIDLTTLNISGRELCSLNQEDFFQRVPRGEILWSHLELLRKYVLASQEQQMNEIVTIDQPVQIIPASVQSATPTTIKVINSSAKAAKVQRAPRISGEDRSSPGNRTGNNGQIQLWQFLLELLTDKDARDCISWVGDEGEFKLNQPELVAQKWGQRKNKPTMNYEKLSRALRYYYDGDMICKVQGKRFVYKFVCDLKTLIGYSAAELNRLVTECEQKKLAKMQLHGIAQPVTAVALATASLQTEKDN
# Outline: as §1
# ERG = biological target: T4, ERG (Homo sapiens, UniProt P11308 1-479); conditions: protein: recombinant; tags: N-terminal GST; dsDNA, one strand shown
# T4 sequence: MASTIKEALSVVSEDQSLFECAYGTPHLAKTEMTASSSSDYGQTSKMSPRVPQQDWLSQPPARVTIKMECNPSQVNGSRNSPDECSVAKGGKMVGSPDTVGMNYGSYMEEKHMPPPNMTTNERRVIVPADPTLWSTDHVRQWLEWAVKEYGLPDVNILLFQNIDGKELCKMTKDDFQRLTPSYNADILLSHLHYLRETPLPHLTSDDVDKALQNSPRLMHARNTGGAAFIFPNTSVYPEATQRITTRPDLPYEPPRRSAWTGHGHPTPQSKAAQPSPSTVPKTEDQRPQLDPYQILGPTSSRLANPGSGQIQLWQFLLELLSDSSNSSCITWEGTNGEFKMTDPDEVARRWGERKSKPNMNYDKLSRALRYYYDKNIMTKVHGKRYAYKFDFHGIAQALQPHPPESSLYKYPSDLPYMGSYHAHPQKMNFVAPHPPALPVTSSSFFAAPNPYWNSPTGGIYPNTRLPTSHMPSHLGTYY
# Outline: as §1
# ELF1 = ELF1 (Homo sapiens, UniProt P32519 1-619); conditions: protein: recombinant; tags: N-terminal GST; dsDNA, one strand shown
# Sequence of ELF1 (P32519 whole entry): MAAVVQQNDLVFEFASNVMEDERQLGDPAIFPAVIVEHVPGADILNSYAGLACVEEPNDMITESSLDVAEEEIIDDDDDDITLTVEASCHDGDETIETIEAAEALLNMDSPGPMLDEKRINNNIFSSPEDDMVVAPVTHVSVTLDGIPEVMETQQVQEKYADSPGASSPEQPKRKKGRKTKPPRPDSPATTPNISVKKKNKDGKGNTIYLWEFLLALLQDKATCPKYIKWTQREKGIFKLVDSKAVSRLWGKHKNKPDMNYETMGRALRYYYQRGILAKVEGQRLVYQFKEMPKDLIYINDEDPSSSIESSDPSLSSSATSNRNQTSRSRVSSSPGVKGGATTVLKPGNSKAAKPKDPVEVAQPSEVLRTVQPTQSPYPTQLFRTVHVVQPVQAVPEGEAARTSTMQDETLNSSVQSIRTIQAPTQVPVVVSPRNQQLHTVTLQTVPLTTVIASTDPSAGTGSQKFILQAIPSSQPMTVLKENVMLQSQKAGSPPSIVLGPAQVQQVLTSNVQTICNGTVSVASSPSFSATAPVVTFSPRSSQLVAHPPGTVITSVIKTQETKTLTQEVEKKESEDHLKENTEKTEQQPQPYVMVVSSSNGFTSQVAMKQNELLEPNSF
# Outline: as §1
# EHF = biological target: T5, EHF (Homo sapiens, UniProt Q9NZC4 1-300); conditions: protein: recombinant; tags: N-terminal GST; dsDNA, one strand shown
# T5 sequence: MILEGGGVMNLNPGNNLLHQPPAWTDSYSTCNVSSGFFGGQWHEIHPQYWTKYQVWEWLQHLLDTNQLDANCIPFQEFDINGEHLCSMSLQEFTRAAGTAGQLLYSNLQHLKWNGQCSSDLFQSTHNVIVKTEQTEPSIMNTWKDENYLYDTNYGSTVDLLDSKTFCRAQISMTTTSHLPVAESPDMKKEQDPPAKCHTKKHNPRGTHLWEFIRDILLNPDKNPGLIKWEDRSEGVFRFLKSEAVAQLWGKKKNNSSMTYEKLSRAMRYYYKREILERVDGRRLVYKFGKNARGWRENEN
# Outline: as §1
# SPI1 = SPI1 (Homo sapiens, UniProt P17947 1-270); conditions: protein: recombinant; tags: N-terminal GST; dsDNA, one strand shown
# Outline: as §1
# SPIB = SPIB (Homo sapiens, UniProt Q01892 1-262); conditions: protein: recombinant; tags: N-terminal GST; dsDNA, one strand shown
# Sequence of SPIB (Q01892 whole entry): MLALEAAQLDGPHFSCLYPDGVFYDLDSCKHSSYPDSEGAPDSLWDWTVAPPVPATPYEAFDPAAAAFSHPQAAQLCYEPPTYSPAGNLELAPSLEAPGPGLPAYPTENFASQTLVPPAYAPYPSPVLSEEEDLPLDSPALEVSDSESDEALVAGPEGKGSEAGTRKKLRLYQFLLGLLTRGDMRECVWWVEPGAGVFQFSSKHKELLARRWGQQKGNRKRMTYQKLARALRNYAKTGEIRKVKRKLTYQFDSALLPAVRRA
# Outline: as §1
# ELK3 = biological target: T6, ELK3 (Homo sapiens, UniProt P41970 1-407); conditions: protein: recombinant; tags: N-terminal GST; dsDNA, one strand shown
# T6 sequence: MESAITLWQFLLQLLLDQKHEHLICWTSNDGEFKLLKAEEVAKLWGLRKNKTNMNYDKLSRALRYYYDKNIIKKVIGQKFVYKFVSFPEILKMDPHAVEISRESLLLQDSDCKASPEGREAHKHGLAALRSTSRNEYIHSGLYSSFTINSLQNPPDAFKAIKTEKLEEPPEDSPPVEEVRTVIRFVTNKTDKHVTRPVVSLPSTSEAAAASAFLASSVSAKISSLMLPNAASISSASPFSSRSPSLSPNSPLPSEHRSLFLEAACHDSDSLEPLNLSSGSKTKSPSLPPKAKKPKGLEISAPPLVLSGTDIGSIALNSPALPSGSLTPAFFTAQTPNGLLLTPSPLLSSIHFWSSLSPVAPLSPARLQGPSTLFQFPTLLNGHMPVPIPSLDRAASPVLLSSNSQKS
# Outline: as §1
# ETV5 = ETV5 (Homo sapiens, UniProt P41161 1-510); conditions: protein: recombinant; tags: N-terminal GST; dsDNA, one strand shown
# Sequence of ETV5 (P41161 whole entry): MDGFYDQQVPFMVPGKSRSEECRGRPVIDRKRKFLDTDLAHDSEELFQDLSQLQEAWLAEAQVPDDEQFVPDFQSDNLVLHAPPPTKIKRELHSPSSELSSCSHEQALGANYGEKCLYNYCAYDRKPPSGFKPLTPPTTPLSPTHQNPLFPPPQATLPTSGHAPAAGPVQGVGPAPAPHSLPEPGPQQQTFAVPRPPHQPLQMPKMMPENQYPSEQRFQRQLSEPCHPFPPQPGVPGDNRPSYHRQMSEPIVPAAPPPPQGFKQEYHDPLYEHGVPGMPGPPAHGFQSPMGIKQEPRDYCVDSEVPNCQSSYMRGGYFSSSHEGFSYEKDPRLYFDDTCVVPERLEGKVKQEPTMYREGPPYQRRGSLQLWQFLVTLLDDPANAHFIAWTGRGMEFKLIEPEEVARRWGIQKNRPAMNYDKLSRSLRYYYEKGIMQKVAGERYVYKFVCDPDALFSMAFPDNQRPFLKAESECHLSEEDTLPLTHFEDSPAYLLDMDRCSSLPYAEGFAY
# Outline: as §1
# HSF1 = HSF1 (Homo sapiens, UniProt Q00613 1-529); conditions: protein: recombinant; tags: N-terminal GST; chain copies: 3; dsDNA, one strand shown
# Sequence of HSF1 (Q00613 whole entry): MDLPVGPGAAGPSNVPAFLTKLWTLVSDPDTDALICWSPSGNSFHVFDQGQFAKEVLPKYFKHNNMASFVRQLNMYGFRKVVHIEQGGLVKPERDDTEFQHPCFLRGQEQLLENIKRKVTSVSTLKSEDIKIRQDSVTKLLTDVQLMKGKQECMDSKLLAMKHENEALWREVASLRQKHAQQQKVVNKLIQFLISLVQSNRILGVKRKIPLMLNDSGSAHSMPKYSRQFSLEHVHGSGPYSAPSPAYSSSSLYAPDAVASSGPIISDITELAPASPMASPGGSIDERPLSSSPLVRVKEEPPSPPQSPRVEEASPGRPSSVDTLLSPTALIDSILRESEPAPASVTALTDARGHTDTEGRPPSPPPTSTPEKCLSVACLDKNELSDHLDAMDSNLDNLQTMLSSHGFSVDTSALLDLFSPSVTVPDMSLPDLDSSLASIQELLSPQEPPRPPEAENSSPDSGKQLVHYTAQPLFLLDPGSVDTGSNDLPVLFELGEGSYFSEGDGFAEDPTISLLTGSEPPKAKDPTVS
# Outline: as §1
# SPIC = biological target: T7, SPIC (Homo sapiens, UniProt Q8N5J4 1-248); conditions: protein: recombinant; tags: N-terminal GST; dsDNA, one strand shown
# T7 sequence: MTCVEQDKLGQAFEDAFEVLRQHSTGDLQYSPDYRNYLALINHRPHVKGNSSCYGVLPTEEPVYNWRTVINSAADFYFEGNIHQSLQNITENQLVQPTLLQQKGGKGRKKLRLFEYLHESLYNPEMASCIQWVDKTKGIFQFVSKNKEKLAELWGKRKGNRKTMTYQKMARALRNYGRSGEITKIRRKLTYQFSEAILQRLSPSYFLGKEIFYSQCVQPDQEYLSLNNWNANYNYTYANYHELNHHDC
# Outline: as §1
# ELF4 = ELF4 (Homo sapiens, UniProt Q99607 1-663); conditions: protein: recombinant; tags: N-terminal GST; dsDNA, one strand shown
# Sequence of ELF4 (Q99607 whole entry): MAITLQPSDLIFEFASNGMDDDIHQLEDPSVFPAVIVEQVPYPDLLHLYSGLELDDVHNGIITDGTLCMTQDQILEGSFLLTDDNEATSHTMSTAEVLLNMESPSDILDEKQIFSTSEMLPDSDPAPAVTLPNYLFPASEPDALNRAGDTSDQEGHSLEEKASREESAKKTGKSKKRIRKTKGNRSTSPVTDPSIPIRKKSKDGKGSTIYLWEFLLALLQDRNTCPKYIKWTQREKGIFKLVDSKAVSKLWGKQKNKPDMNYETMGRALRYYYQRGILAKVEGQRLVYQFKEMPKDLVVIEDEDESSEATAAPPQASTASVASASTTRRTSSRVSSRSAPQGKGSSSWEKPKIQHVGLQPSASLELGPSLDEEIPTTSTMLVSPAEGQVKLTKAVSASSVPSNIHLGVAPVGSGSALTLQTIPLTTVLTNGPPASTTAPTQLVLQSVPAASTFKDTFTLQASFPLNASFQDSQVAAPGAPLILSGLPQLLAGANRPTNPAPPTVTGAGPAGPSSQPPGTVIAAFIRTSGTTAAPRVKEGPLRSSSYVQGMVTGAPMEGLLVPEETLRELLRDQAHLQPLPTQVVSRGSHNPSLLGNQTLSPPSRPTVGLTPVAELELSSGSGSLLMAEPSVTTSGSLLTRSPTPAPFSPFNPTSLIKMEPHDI
# Outline: as §1
# ELK4 = biological target: T8, ELK4 (Homo sapiens, UniProt P28324-2 1-405); conditions: protein: recombinant; tags: N-terminal GST; dsDNA, one strand shown
# T8 sequence: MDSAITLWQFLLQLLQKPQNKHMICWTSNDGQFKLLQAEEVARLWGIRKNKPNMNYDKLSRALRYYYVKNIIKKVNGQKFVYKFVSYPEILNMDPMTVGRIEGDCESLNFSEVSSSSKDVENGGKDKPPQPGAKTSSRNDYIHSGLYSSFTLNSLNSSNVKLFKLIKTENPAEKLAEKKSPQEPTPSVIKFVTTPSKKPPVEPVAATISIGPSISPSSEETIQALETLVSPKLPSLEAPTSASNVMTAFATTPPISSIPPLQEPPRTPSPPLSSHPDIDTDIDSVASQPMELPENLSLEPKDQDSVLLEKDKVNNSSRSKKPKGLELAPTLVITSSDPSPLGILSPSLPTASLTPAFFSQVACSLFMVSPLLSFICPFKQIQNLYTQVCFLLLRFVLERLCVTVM
# Outline: as §1
# ETV2 = biological target: T9, ETV2 (Homo sapiens, UniProt O00321 1-342); conditions: protein: recombinant; tags: N-terminal GST; dsDNA, one strand shown
# T9 sequence: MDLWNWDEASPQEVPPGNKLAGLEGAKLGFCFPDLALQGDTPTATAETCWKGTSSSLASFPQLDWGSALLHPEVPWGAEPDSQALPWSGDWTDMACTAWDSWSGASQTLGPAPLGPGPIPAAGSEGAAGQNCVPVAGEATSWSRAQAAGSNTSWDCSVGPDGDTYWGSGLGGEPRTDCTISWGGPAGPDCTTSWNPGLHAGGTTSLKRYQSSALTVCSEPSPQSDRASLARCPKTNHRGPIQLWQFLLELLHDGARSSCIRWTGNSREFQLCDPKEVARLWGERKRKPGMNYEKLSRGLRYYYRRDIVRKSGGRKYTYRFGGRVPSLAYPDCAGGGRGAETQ
# Outline: as §1
# ELF3 = biological target: T10, ELF3 (Homo sapiens, UniProt P78545 1-371); conditions: protein: recombinant; tags: N-terminal GST; dsDNA, one strand shown
# T10 sequence: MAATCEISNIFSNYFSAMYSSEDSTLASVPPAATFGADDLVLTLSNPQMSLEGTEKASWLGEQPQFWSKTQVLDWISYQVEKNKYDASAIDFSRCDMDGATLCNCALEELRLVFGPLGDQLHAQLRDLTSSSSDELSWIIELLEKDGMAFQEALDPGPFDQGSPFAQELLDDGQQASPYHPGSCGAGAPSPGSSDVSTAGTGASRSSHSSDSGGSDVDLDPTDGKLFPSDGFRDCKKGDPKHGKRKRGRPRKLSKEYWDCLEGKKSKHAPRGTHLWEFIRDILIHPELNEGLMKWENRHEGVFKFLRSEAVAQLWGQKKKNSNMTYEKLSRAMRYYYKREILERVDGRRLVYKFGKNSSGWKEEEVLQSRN
# Outline: as §1
# CRX = CRX (Homo sapiens, UniProt O43186 1-299); conditions: protein: recombinant; tags: N-terminal GST; dsDNA, one strand shown
# Sequence of CRX (O43186 whole entry): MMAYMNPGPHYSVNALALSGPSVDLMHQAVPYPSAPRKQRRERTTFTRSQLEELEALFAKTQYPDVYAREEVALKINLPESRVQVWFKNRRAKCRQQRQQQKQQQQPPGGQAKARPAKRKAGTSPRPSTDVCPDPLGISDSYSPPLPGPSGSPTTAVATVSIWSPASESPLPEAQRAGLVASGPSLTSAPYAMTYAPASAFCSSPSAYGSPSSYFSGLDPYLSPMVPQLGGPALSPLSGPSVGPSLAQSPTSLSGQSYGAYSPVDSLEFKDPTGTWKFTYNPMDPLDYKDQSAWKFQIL
# Outline: as §1
# ETV1 = ETV1 (Homo sapiens, UniProt P50549 1-477); conditions: protein: recombinant; tags: N-terminal GST; dsDNA, one strand shown
# Sequence of ETV1 (P50549 whole entry): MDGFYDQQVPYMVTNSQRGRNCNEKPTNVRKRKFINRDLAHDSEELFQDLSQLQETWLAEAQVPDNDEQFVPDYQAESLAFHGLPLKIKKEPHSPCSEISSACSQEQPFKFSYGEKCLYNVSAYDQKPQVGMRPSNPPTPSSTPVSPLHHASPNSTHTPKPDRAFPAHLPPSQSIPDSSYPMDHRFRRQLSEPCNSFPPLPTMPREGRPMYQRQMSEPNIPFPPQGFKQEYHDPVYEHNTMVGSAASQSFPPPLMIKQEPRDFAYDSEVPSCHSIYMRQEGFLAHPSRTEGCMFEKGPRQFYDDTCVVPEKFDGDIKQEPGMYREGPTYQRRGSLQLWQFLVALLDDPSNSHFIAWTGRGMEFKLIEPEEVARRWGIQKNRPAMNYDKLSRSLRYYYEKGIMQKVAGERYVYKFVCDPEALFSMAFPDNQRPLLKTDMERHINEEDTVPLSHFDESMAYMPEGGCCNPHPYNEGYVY
# Outline: as §1
Sequence,binding signal (FLI1),binding signal (ELK1),binding signal (GABPA),binding signal (ERG),binding signal (ELF1),binding signal (EHF),binding signal (SPI1),binding signal (SPIB),binding signal (ELK3),binding signal (ETV5),binding signal (HSF1),binding signal (SPIC),binding signal (ELF4),binding signal (ELK4),binding signal (ETV2),binding signal (ELF3),binding signal (CRX),binding signal (ETV1)
TAGAAG,"1.05 fold enrichment (6-mer frequency, TF over GST control)","1.19 fold enrichment (6-mer frequency, TF over GST control)","1.15 fold enrichment (6-mer frequency, TF over GST control)","1.19 fold enrichment (6-mer frequency, TF over GST control)","1.23 fold enrichment (6-mer frequency, TF over GST control)","1.15 fold enrichment (6-mer frequency, TF over GST control)","1.24 fold enrichment (6-mer frequency, TF over GST control)","1.24 fold enrichment (6-mer frequency, TF over GST control)","1.13 fold enrichment (6-mer frequency, TF over GST control)","1.08 fold enrichment (6-mer frequency, TF over GST control)","2.77 fold enrichment (6-mer frequency, TF over GST control)","1.31 fold enrichment (6-mer frequency, TF over GST control)","1.19 fold enrichment (6-mer frequency, TF over GST control)","1.16 fold enrichment (6-mer frequency, TF over GST control)","1.18 fold enrichment (6-mer frequency, TF over GST control)","1.18 fold enrichment (6-mer frequency, TF over GST control)","1.72 fold enrichment (6-mer frequency, TF over GST control)","1.06 fold enrichment (6-mer frequency, TF over GST control)"
TAGGTT,"1.13 fold enrichment (6-mer frequency, TF over GST control)","1.04 fold enrichment (6-mer frequency, TF over GST control)","1 fold enrichment (6-mer frequency, TF over GST control)","1.11 fold enrichment (6-mer frequency, TF over GST control)","1.08 fold enrichment (6-mer frequency, TF over GST control)","1.08 fold enrichment (6-mer frequency, TF over GST control)","1.14 fold enrichment (6-mer frequency, TF over GST control)","1.13 fold enrichment (6-mer frequency, TF over GST control)","1.16 fold enrichment (6-mer frequency, TF over GST control)","1.13 fold enrichment (6-mer frequency, TF over GST control)","1.18 fold enrichment (6-mer frequency, TF over GST control)","1.16 fold enrichment (6-mer frequency, TF over GST control)","1.09 fold enrichment (6-mer frequency, TF over GST control)","1.12 fold enrichment (6-mer frequency, TF over GST control)","1.33 fold enrichment (6-mer frequency, TF over GST control)","1.14 fold enrichment (6-mer frequency, TF over GST control)","1.25 fold enrichment (6-mer frequency, TF over GST control)","1.13 fold enrichment (6-mer frequency, TF over GST control)"

# From publication PMC7862700, “An all-to-all approach to the identification of sequence-specific readers for epigenetic DNA modifications on cytosine”
